Bioassay records: PubChem, National Center for Advancing Translational Sciences (NCATS)
An excerpt weighted towards active compounds, which were near 7.7% of everything screened.
FMDV antiviral – blocks foot and mouth disease virus | FMDV antiviral cell-based qHTS | Potency, µM (highest dose often 57.9 µM), for inactives: at the highest dose activity change, negative = inhibition, actives largely listed as inhibitors | AID 1159524 | 1.2% of 410,000 active; calls by dose curve; tested in HEK293T cells; note: read-out not given here; potency is the fitted concentration of half-maximal effect; nearly all actives have a fitted effect of over 45% in size
HCMV inh – blocks human cytomegalovirus replication | AID 1259415 | 4.5% of 410,000 active | HFF cells, HCMV-luciferase reporter, 72 h; active compounds read low | activity change, negative = inhibition, % at 57.5 µM; in the data active = activity change below about -60%; inconclusive = no clear call, values can overlap the other calls; inactive = above about -39%
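Cell-based, HFFs, 1000 cells/well, 16 h 37C; cpds in DMSO + HCMV-luc, MOI 1 PFU/cell; 72 h 37C; OneGlo luminescence after 5 min RT; norm. to buffer vs Salinomycin 10uM.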
Sm TGR inh – S. mansoni TGR enzyme inhibition; purified TGR, DTNB reduction, TNB absorbance 405 nm; Potency, µM (top dose mostly 114 µM), inactives show at the top dose activity change, negative = inhibition, most hits filed as inhibitors; 3% of 360,000 active; AID 485364; note: potency is the fitted concentration of half-maximal effect; nearly all actives have a fitted effect of over 60% in size
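First, TGR (20 nM dispensed) and NADPH were mixed with compound. Second, a 15 min room-temperature incubation followed. Third, further NADPH and then DTNB were added to start the reaction. Finally, TNB absorbance was monitored kinetically.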
Tb PYK inh – inhibitors of Trypanosoma brucei pyruvate kinase; Q57TT1; TbPYK enzyme, Kinase-Glo Plus ATP luminescence, 45 min; Potency, µM (doses to about 76.8 µM), inactives show top-dose activity, negative = inhibition, actives largely listed as inhibitors; 0.12% of 410,000 active; AID 624173; note: potency is the fitted concentration of half-maximal effect; nearly all actives have a fitted effect of over 50% in size
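Assay buffer: 50 mM TEA pH 7.2, 100 mM KCl, 10 mM MgCl2, 0.05% BSA, 0.01% Tween-20. Pyruvate kinase from T. brucei plus substrate met compound, then ADP (130 uM final). Luminescence was read post 45 min RT.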
Giardia FBPA inh-1 – inhibitors of Giardia lamblia fructose-1,6-bisphosphate aldolase; A8B2U2; purified Giardia FBPA; Potency, µM (titrated, usually from 59.6 µM), for inactives: at the top dose activity, negative = inhibition, usual class: inhibitors; 0.71% of 290,000 active; note: potency is the fitted concentration of half-maximal effect; nearly all actives have a fitted effect of over 55% in size
Target sequence (A8B2U2 whole entry, looked up): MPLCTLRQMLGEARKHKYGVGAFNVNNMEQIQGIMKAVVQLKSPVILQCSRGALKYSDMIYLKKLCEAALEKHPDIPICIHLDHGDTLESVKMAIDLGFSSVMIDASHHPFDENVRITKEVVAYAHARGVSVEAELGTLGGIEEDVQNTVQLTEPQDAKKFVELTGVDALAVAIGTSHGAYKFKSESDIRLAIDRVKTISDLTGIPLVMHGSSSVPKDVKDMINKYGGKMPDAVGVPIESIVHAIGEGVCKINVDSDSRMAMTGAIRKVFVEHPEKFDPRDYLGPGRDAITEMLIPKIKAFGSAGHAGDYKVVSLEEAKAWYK
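40 nM FBPA preincubated 10 min at RT with compound (up to 57.5 uM final), then substrate plus GAPDH/TPI/NAD/arsenate coupling and diaphorase/resazurin added. Fluorescence read after 20 min at RT, 525/598 nm.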
RE007 growth inh – less growth of the S. pombe RE007 Vpr strain. Potency, µM (doses to about 92.2 µM), for inactives: at the highest dose activity change, negative = less growth, most hits filed as inhibitors. S. pombe RE007 Vpr strain, BacTiter-Glo ATP luminescence, 24 h. 0.21% of 360,000 active; active = well fitted falling curve with a large enough effect; inconclusive = small, poorly fitted or top-dose-only effect; inactive = no such curve, though single readings can be large or run the other way; note: potency is the fitted concentration of half-maximal effect; nearly all actives have a fitted effect of over 50% in size
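Fission yeast RE007 carrying one integrated HIV-1 vpr copy, seeded at OD 0.01 in PMG+AL medium with 23 nL pinned compound. Grown 24 h at 30 degrees; viability read by BacTiter-Glo luminescence after 5 min.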
Giardia growth – Giardia lamblia growth inhibition; shares compounds with Giardia FBPA inh-1; Giardia lamblia trophozoite growth inhibition; Potency, µM (highest dose often 57.5 µM), for the others: at the top dose activity change, negative = inhibition, most hits filed as inhibitors; 5% of 1,500 active; AID 2785;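 note: potency is the fitted concentration of half-maximal effect; trophozoites exposed to compound for 48 h at 37 °C; nearly all actives have a fitted effect of over 70% in size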
Mammalian tox – toxic to mammalian cells in Giardia aldolase counter-screen. shares compounds with Giardia FBPA inh-1. Potency, µM (titrated, usually from 57.5 µM), without a hit: at the top dose viability change, negative = toxicity, usual class: inhibitors. mammalian cell viability counter-screen, qHTS. AID 2786. 4% of 1,500 active;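 note: Chinese hamster ovary cells used as mammalian cytotoxicity surrogate; viability measured as cellular ATP by luminescence; potency is the fitted concentration of half-maximal effect; compound exposure lasted 48 h before reading; nearly all actives have a fitted effect of over 60% in size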
Giardia FBPA inh-2 – confirmation of Giardia fructose-bisphosphate aldolase inhibitors | shares compounds with Giardia FBPA inh-1 | Potency, µM (highest dose often 57.5 µM), for the others: top-dose activity change, negative = inhibition, actives largely listed as inhibitors | 5% of 1,500 active | purified Giardia aldolase enzyme activity, qHTS; note: potency is the fitted concentration of half-maximal effect; nearly all actives have a fitted effect of over 45% in size
Rabbit FBPA inh – selectivity test for Giardia aldolase inhibitors: rabbit aldolase; AID 2794; 4% of 1,500 active; Rabbit muscle FBPA enzyme inhibition, selectivity counter-screen; shares compounds with Giardia FBPA inh-1; Potency, µM (doses to about 57.5 µM), without a hit: at the top dose activity, negative = inhibition, usual class: inhibitors; note: potency is the fitted concentration of half-maximal effect; nearly all actives have a fitted effect of over 60% in size
Target sequence (P00883 whole entry, looked up): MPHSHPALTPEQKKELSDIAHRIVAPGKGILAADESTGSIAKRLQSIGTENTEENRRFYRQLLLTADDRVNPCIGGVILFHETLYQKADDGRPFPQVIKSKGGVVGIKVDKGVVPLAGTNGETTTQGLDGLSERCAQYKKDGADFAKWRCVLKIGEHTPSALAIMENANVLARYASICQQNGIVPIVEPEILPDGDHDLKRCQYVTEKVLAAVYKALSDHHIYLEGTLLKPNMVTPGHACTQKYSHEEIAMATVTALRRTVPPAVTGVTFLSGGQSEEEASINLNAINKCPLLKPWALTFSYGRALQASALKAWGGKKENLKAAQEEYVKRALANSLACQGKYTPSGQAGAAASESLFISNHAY
GAPDH coupling – GAPDH inhibition flagged for Giardia aldolase hits. shares compounds with Giardia FBPA inh-1. GAPDH coupling enzyme counterscreen, biochemical, qHTS. Potency, µM (top dose mostly 57.5 µM), for the others: top-dose activity change, negative = inhibition, actives largely listed as inhibitors. 6% of 1,500 active. AID 2795; note: potency is the fitted concentration of half-maximal effect; nearly all actives have a fitted effect of over 55% in size
Active calls of the source: *; u = inconclusive; x = not tested or not shown; [ ] = another dose, or the depositor's remark. Unless noted, calls come from the whole dose curve; as a rule, active = well fitted curve in the direction sought with a large enough effect; inconclusive = small, poorly fitted or top-dose-only effect, or another doubt; inactive = no such curve, though single readings can be large; an effect the other way counts as inactive or inconclusive. % is set by controls: 0 for no effect and ±100 for the full control effect.

SMILES | FMDV antiviral | HCMV inh | Sm TGR inh | Tb PYK inh | Giardia FBPA inh-1 | RE007 growth inh | Giardia growth | Mammalian tox | Giardia FBPA inh-2 | Rabbit FBPA inh | GAPDH coupling
COc1ccc(NC(=O)c2sc3nc4c(c(-c5ccc(OC)cc5)c3c2N)C(=O)CC(C)(C)C4)cc1 | -19% | -26 | -1% | -6% | x | x | x | x | x | x | x
O=c1cc(-c2ccc(O)cc2)oc2c(O)c(O)c(O)c(O)c12 | -11% | -33 | 4µM* | -28% | 6.3µM* | 5% | -8%[38.3 µM] | -10% | 21µM* | 18µM* | u
COc1cc(C(=O)NC(=S)N2CCCCCC2)cc(OC)c1OC | 2% | -31 | 13% | -7% | 16µM* | -21% | u | -6% | -3% | 3% | 10%
CCCCNC(=O)Oc1c(Br)cc2sc(=O)oc2c1Br | x | x | 4% | x | 16µM* | x | -15% | 11% | -5% | 1% | -15%
O=C1CSC(=S)N1N1C(=O)c2cccc([N+](=O)[O-])c2C1=O | x | x | u | x | 18µM* | x | u | 5% | 4% | 11% | 11%
COc1ccccc1/C=C/c1onc(C)c1S(=O)(=O)N1CCC(C(=O)N2CCC(C)CC2)CC1 | -14% | 0 | 6% | 4%[15.4 µM] | x | x | x | x | x | x | x
O=C(CN1CCOCC1)Nc1c2c(nc3ccccc13)N(Cc1ccccc1)CC2 | -8% | -23 | -22% | 5% | 16µM* | -19% | u | -3% | -7% | -3% | -5%
CCN1CCN(C(=O)c2ccc(COc3ccc(Cl)cc3)o2)CC1 | u | -12 | 32% | -3% | x | -7% | x | x | x | x | x
NC(=S)N/N=C/c1ncc(C(F)(F)F)cc1Cl | -16% | x | 14% | 0% | 6.3µM* | -9% | 3%[10.4 µM] | u | -18% | 4% | u
Oc1c(C(Nc2nc3ccccc3s2)c2ccco2)ccc2cccnc12 (stereo not given) | 26% | -98* | u | -11% | 16µM* | u | 35% | u | -23% | -3% | -8%
O=S1(=O)c2ccccc2N(Cc2ccccc2)c2ccccc21 | -9% | 10 | -2% | 1% | x | x | x | x | x | x | x
CC1=C(C#N)c2nc(N)c(C#N)c(C)c2/C1=C\c1ccc(OCC(=O)O)c(Cl)c1 | -13% | -25 | u | -11% | 20µM* | 50% | u | -3% | -17% | -12% | -6%
CCNC(=S)N/N=C(\C)c1ccco1 | 1% | u | u | -7% | 18µM* | -10% | 6% | -3% | 7% | 5% | 6%
CC(=O)Nc1ccc(S(=O)(=O)NNC(=S)NCC2CCCO2)cc1 (stereo not given) | -8% | 6 | u | -4% | 13µM* | -8% | 133% | 2% | 11% | 9% | 11%
COCCCn1c(=O)c2ccccc2n2c(=S)[nH]nc12 | -12% | -21 | 7% | u | 7.1µM* | 2% | -21%[38.3 µM] | -5% | 7% | -2% | -16%
COc1cccc(CN2CCNCC2)c1 | -2% | -27 | -8% | -6% | 3.5µM* | -3% | u | -2% | 8% | 3% | 7%
CCNC(=S)NNc1ccccc1 | 1% | 57 | 14µM* | -8% | 11µM* | u | -13%[10.4 µM] | 11% | 3% | 11% | 2%
COc1cc(/C=N/Nc2nc3ccccc3[nH]2)cc(OC)c1O | -4% | 60 | -9% | -21% | -7% | 1% | x | x | x | x | x
O=C(NCc1cccc(F)c1)[C@@H]1[C@@H](CO)[C@@H]2Cn3c(cccc3=O)[C@H]1N2C(=O)c1cnccn1 | x | -9 | x | x | x | x | x | x | x | x | x
COC(=O)/C=C/[C@H]1CCCN1c1ccc(OC)cc1 | x | -14 | x | x | x | x | x | x | x | x | x
CN(C(=O)c1cnn(-c2nccc(-c3ccccc3C(F)(F)F)n2)c1C1CC1)C1CCOC1 (stereo not given) | 33% | x | x | x | x | x | x | x | x | x | x
O=c1[nH][nH]c(=S)n1-c1ccccc1C(F)(F)F | x | x | u | x | 18µM* | x | u | 12% | -8% | -3% | -5%
COc1ccc(CNc2nc(-c3cccnc3)nc3ccccc23)c(OC)c1 | -24% | x | x | x | -8% | x | x | x | x | x | x
C[C@H](NC(=O)c1ccccc1)C(=O)Nc1nc(-c2ccccn2)cs1 | u | -1 | 3% | -8% | 5.6µM* | 1% | u | -14% | 1% | -3% | -3%
COc1ccc(NN=Nc2nc3c([nH]2)c(=O)n(C)c(=O)n3C)cc1 | 20% | -7 | 18µM* | u | 18µM* | 5% | u | -10% | 13µM* | u | u
Cc1ccsc1/C=N/n1c(-c2ccccc2)n[nH]c1=S | 0% | u | -4% | -23% | 1% | 7% | x | x | x | x | x
O=C(Nc1ccccc1C(=O)OCc1cc(=O)n2c3c(sc2n1)CCCC3)c1cccc(Cl)c1 | -5% | -26 | 7% | -11% | x | x | x | x | x | x | x
CCCCNC(=O)c1nc2cc(C)c(C)cc2nc1-c1cccc(OC)c1 | x | 19 | x | x | x | x | x | x | x | x | x
COc1ccc(NC(=O)CN(C)CC(=O)Nc2ccc(C)c(S(=O)(=O)N3CCCCC3)c2)cc1 | -22% | -21 | -7% | -4% | x | -9% | x | x | x | x | x
COc1ccccc1N1CCN(CC(=O)Nc2nc(C)c(C(=O)N(C)C)s2)CC1 | -8% | -6 | 3% | -1% | 11µM* | 2% | 9% | 4% | -3% | 14% | -16%
